# Screens as filed in PubChem BioAssay.
# aDG glyco up = alpha-DG glycosylation activation | activation, % at 10 µM | actives 0.22% (n = 360,000) | AID 624168 | Pro5-aDG cells, alpha-DG glycosylation AlphaScreen (IIH6); 0% Pro5, 100% B10-LARGE cell signal;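 active means activation of at least 8% versus controls, or a plate z-score of at least 8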;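 further: Pro5 are CHO cells carrying HIG-tagged alpha-DG that lacks glycosylation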
# ADAM10 inh = inhibits human ADAM10; O14672; recombinant ADAM10, EDANS/DABCYL FRET peptide cleavage, 3 h; inhibition, % at 7 µM; actives 0.62% (n = 370,000);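 active means inhibition above a per-campaign cutoff equal to the mean of compounds falling between control-based bounds plus 3 SD, cut at about 20% in these data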
# FAS-TE inh = FAS thioesterase (human) inhibition; inhibition, % at 15 µM; recombinant FAS-TE, OMFH fluorogenic substrate, fluorescence endpoint; actives 0.67% (n = 360,000); AID 602261;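 active means compounds whose normalised, plate-corrected inhibition of enzyme fluorescence in the single-dose primary screen is 50% or more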
# ADAM17 inh = inhibits human ADAM17. P78536. recombinant ADAM17, EDANS/DABCYL FRET peptide cleavage. inhibition, % at 6.95 µM. actives 0.83% (n = 370,000);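 active means inhibition above the mean of compounds lying between control limits plus 3 SD, set per campaign, cut at about 8.5% in these data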
# Target sequence (P78536 215-824 limits assumed): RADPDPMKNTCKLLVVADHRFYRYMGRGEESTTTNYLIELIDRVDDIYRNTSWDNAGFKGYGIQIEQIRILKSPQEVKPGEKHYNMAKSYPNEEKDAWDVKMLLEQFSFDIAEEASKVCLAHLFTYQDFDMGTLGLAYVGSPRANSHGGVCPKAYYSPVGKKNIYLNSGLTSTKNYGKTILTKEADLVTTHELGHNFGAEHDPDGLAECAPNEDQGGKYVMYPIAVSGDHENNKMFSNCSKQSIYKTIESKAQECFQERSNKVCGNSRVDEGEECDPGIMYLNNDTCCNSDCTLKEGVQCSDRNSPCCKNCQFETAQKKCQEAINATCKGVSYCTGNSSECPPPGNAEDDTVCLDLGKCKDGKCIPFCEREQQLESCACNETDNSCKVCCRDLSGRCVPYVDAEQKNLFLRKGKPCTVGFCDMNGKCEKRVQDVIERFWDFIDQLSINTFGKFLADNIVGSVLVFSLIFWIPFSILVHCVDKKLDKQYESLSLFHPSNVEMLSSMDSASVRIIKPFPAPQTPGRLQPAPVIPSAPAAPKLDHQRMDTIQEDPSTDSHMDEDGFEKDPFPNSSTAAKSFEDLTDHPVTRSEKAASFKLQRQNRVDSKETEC
# GRIN3A LBD mod = modulators (binders) of human NR3A ligand-binding domain | Tm shift relative to glycine control, % at 25 µM | AID 1259313 | actives 2.5% (n = 340,000) | NR3A LBD differential scanning fluorimetry, Tm shift; 0% = protein alone, 100% = glycine-bound protein;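 active means melting temperature shift of at least 10% of the positive control shift, at one fixed dose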
# Hits are given with their value; 0 = inactive; - = no result shown. Sampled rows, rich in hits. Any-hit rate of the full collection: about 4%.
SMILES,aDG glyco up,ADAM10 inh,FAS-TE inh,ADAM17 inh,GRIN3A LBD mod
CCOc1ccc(Nc2nc(N)c([N+](=O)[O-])c(N3CCOCC3)n2)cc1,0,0,0,0,0
CCOCCCNC(=O)C1(O)c2cc(Br)ccc2NC(=O)N1c1ccc(OCC)cc1 (configuration not stated),0,0,0,0,12.0
O=C1c2ccccc2C(=O)N1CCC#C/C=C1\c2ccccc2C(=O)N1c1ccccc1,0,0,0,0,-
CC(=O)Nc1ccc(Nc2nc(-c3c(C)nc4ccccn34)cs2)cc1,0,0,0,0,13.5
CCOc1ccccc1C(=O)NCC(=O)NCc1ccc(S(=O)(=O)N2CCOCC2)cc1,0,0,0,0,0
CCOCCCNC(=O)C1(O)c2cc(Br)ccc2NC(=O)N1c1ccc(CC)cc1 (configuration not stated),0,0,0,0,17.8
O=C(N/N=C/c1cccs1)C1CC(=O)N(c2ccccc2)C1 (configuration not stated),0,0,0,0,0
CC(C)=CCc1cc([C@@H]2CC(=O)c3ccc(O)c(CC=C(C)C)c3O2)ccc1O,0,0,0,0,11.0
CCN(CC)S(=O)(=O)c1cc([N+](=O)[O-])ccc1NNC(=O)Nc1ccc(Cl)c(Cl)c1,0,0,0,0,18
CC(C)CNC(=O)C1CSCCS(=O)(=O)N1Cc1ccc(F)cc1 (configuration not stated),-,0,-,0,-
CC1(C)Cc2c(cnn2-c2ccc(F)cc2)C(NC(=O)CCN2CCCCO2)C1 (configuration not stated),0,0,0,0,0
CC[C@]12c3[nH]c4cc(-c5ccco5)ccc4c3CCN1C(=O)[C@@H](CC(=O)NCc1ccc(OC)c(OC)c1)C[C@@H]2C(=O)N1CCN(C(=O)C2CC2)CC1,0,0,0,0,0
O=C(NNc1ccccc1[N+](=O)[O-])Nc1ccccc1,0,-,0,-,0
Cc1ccc2nc(NC(=O)c3ccc4c(c3)OCO4)sc2c1,0,0,0,0,0
N#Cc1ccc(Cl)cc1NC(=O)COC(=O)[C@H](CCC(N)=O)NC(=O)c1ccc(F)cc1,0,0,0,0,0
OC(c1ccc(Cl)c(F)c1)c1ncc(-c2ccccc2C(F)(F)F)[nH]1 (configuration not stated),0,0,0,0,-
CNc1oc(-c2ccccc2)nc1S(=O)(=O)c1ccc(C)cc1,0,0,0,0,0
Cc1ccc(C)c(-n2c(SCC(=O)Nc3nonc3C)nnc2-c2ccoc2C)c1,0,0,0,0,0
CC1CCCCN1C(=O)CCNS(=O)(=O)c1ccc2c(c1)c(=O)n(C)c(=O)n2C (configuration not stated),0,0,0,0,0
CC1(C)CC[C@]2(C(=O)O[C@@H]3OC(CO)[C@@H](O)[C@H](O)[C@H]3O)CC[C@]3(C)C(=CCC4[C@@]5(C)CC[C@H](O[C@@H]6OC(C(=O)O)[C@@H](O)[C@H](O)[C@H]6O)C(C)(C)C5CC[C@]43C)[C@@H]2C1 (some centres not stated),0,0,0,0,0
CCN(Cc1nc2cc(Cl)ccc2c(=O)[nH]1)C(=O)COc1ccccc1Cc1ccccc1,0,0,0,0,0
O=C(Cc1ccccc1)Nn1c(O)c(/C=C2\C=Nc3ccccc32)sc1=S,0,0,0,0,25.7
CC1CCCCC1NC(=O)CCn1c(=S)[nH]c2ccccc2c1=O (configuration not stated),0,0,0,0,-
COc1ccc(N2C(=O)CC2(/C=C/c2ccccc2OC)C(=O)NC2CCCC2)cc1 (configuration not stated),0,0,0,0,0
NC(=O)c1cc(-c2csc(-c3cccnc3)n2)ccc1O,0,0,0,0,19.6
SMILES,aDG glyco up,ADAM10 inh,FAS-TE inh,ADAM17 inh,GRIN3A LBD mod
NC(=O)c1cc(-c2csc(NCCc3ccccc3)n2)ccc1O,0,0,0,0,10.3
Cc1nc2ccccc2c2c1C(=O)N(Cc1cccnc1)C2=O,0,0,0,0,0
COC(=O)c1cc(F)c(-n2cncn2)c(F)c1,0,0,0,0,0
Cc1ccc(C(=O)Nc2ccc(C)c(S(=O)(=O)Nc3ccccc3Cl)c2)s1,0,0,0,0,11
N#CCC(=O)N/N=C/c1cn(Cc2ccc(Cl)c(Cl)c2)c2ccccc12,0,0,0,0,31
O=C(N/N=C/c1ccc2c(c1)OCO2)c1sc2cccc(Cl)c2c1Cl,0,0,0,0,24.1
Cc1cc(N2CCN(c3nc4ccccc4s3)CC2)n2ncnc2n1,4.2,0,0,0,0
COc1cccc(C2c3c(oc4ccc(Cl)cc4c3=O)C(=O)N2c2cc(C)on2)c1OC (configuration not stated),0,0,0,0,10.8
O=C(CSc1nc(-c2cccs2)cc(C(F)(F)F)n1)NCCCn1ccnc1,0,0,0,0,0
NNC(=O)c1ccc([N+](=O)[O-])c(CS(=O)(=O)c2ccc(Cl)cc2)c1,0,0,0,0,0
COc1ccc2cc(C(=O)NCCO)sc(=O)c2c1OC,0,0,0,0,0
O=C(/C=C/c1ccc(Cl)cc1)Nc1ccc(N2CCOCC2)cc1,0,0,0,0,0
Fc1cccc(Cc2c(-c3cccc(Br)c3)nc3c(Cl)cc(C(F)(F)F)cn23)c1,0,0,0,0,-
COc1cc(C(=O)Nc2c(C(=O)O)[nH]c3ccc(Br)cc23)cc(OC)c1OC,0,0,0,0,10.2
Oc1ccc(Cl)cc1C1=NNC(c2ccc(Cl)cc2)C1 (configuration not stated),0,0,0,0,11
O=C(/C=C/c1ccccc1)Nc1cccnc1,0,0,0,0,30
CCC(C)C(Nc1ccc(C(=O)OC)cc1[N+](=O)[O-])C(=O)OC (configuration not stated),0,0,0,0,12
COc1cccc(/C=N/NC(=O)CSc2ccccc2C)c1O,0,0,0,0,0
CN(C)c1ccc(/C=N/N2C(=S)SC(C)(C)C2N(O)C(=O)Nc2ccc([N+](=O)[O-])cc2)cc1 (configuration not stated),0,0,0,0,10.9
O=C(NNC(=O)c1cc(-c2ccc(Cl)cc2Cl)nc2ccccc12)Nc1ccccc1,0,0,0,0,30
O=C(COc1ccc(-c2ccccc2)cc1)N/N=C/c1cc(O)ccc1Br,0,0,0,0,20.2
CC(=O)Nc1ccc(NC(=O)c2ccc(COc3ccccc3Br)o2)cc1,0,0,0,0,23
O=C(/C=C/c1ccccc1)Nc1cccc(C(=O)NCCCc2ccccc2)c1,0,0,0,0,27
O=C(Nc1cc(S(=O)(=O)Nc2ccc(Cl)cc2)ccc1O)c1ccc(S(=O)(=O)N2CCCCCC2)cc1,0,0,0,0,29.6
O=C(NNC(=O)c1ccncc1)Nc1ccc(N=Nc2ccccc2)cc1,0,0,0,0,21
SMILES,aDG glyco up,ADAM10 inh,FAS-TE inh,ADAM17 inh,GRIN3A LBD mod
CC(=O)Nc1ccc(NC(=O)/C=C/c2ccc(Cl)cc2)cc1,0,0,0,0,12.8
COc1ccc(Br)cc1/C=C/C(=O)Nc1ccc2ccccc2c1,0,0,0,0,15.3
N#Cc1c(N)nc(-c2ccccc2)nc1-c1ccccc1,0,0,0,0,10
O=C(COC(=O)c1ccccc1-c1nc2ccccc2s1)Nc1ccccc1C(F)(F)F,0,0,0,0,0
CCOC(=O)CSc1ccc(S(=O)(=O)N2CCCCC2)cc1[N+](=O)[O-],0,0,0,0,0
CC(=O)Nc1ccc(S(=O)(=O)Nc2ccc3c(c2)OCCO3)cc1Cl,0,0,0,0,0
CC(=O)Nc1nnc(-c2ccccn2)o1,0,0,0,0,0
CCCCOC(=O)c1c(C)oc2ccc(NS(=O)(=O)c3ccc4c5c(cccc35)C(=O)N4)cc12,0,0,0,0,15.2
O=C(Nc1cccc(OC(F)(F)F)c1)C1Cc2c(-c3ccco3)ccnc2O1 (configuration not stated),0,0,0,0,-
Cc1ccc2c(c1)C(=O)CC(c1ccc3c(c1)OCCO3)O2 (configuration not stated),0,0,0,0,0
CCOC(=O)Nc1ccc2c(C)cc(=O)oc2c1,0,0,0,0,0
